PubChem BioAssay (Tox21)
Values joined by “and” are separate entries in the source; they are usually repeats but may differ in a detail not shown here. Identical values can stand only once. Results filed as inconclusive are left out. Where a call stands in place of a potency, no number is given. Some compounds were tested as several samples or in several runs, with calls that do not always agree. Active and inactive are the calls of the source. Unless noted, the call rests on the fitted dose curve; in most records, active means well fitted curve in the direction sought with a large enough effect in the repeat runs; inconclusive means weak or mixed curves; inactive means no such curve, though single readings can be large; an effect the other way counts as inactive or inconclusive.

What was measured:
[1] = qHTS assay to identify small molecule agonists of the vitamin D receptor (VDR) signaling pathway - cell viability counter screen (AID 743224); further: nearly all actives have a fitted effect of over 50% in size; further: potency means the concentration at half of the fitted maximal effect; on activity change, negative = cytotoxicity: series mostly up to about 63 µM
How it was run: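 Counter screen run in the same wells as the VDR-bla reporter assay: CellTiter-Glo luminescence, 30 min at room temperature, after 16 h compound treatment at 37C of cells pre-plated for 4 h.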

[2] = qHTS assay to identify small molecule antagonists of the vitamin D receptor (VDR) signaling pathway - cell viability counter screen (AID 743225); further: nearly all actives have a fitted effect of over 50% in size
How it was run: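 Compounds were pinned onto VDR-bla HEK 293T cells together with 1-alpha,25-dihydroxyvitamin D3 at 3 nM final. After 16 h at 37C and 5% CO2 plus the reporter readout, cell viability was measured by CellTiter-Glo luminescence (30 min, room temperature).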

[3] = qHTS assay to identify small molecule agonists of the NFkB signaling pathway (AID 1159509; active means well fitted curve in the direction sought with a large enough effect in the signal ratio in the repeat runs, not every such curve was filed as active; the % refers to the signal ratio; further: series mostly up to about 61 µM)
How it was run: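 Readout: FRET fluorescence, 405 nm excitation, 460/530 nm emission; beta-lactamase expression disrupts FRET. Cells: ME-180 stably carrying NF-kB-driven bla reporter. Compound exposure 5 hr, 37 C, 5% CO2.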

[4] = qHTS assay to identify small molecule agonists of the NFkB signaling pathway - cell viability counter screen (AID 1159515; calls by dose curve; further: series mostly up to about 61 µM; nearly all actives have a fitted effect of over 55% in size)
How it was run: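 Read by CellTiter-Glo luminescence (30 min, room temperature) in the wells also used for the beta-lactamase FRET read. ME-180 NFkB-bla cells at 2,000 per well were plated overnight, then exposed to compound for 5 hr at 37 C.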

[5] = qHTS assay to identify small molecule agonists of the endoplasmic reticulum stress response signaling pathway (AID 1159516; active means well fitted activation curve with a large enough effect in the signal ratio in the repeat runs, not every such curve was filed as active; the % refers to the signal ratio)
How it was run: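 Ratiometric FRET readout (405 nm excitation; 460 and 530 nm emission) of a beta-lactamase gene driven by the ER stress response element, after 2 hr substrate loading. HeLa ESRE-bla cells were seeded overnight and treated with compounds for only 5 hr at 37 C.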

[6] = qHTS assay to identify small molecule agonists of the endoplasmic reticulum stress response signaling pathway - cell viability counter screen (AID 1159517; calls by dose curve; further: series mostly up to about 61 µM; nearly all actives have a fitted effect of over 50% in size)
How it was run: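 After overnight attachment, ESRE-bla HeLa cells were treated with Tox21 library compounds for 5 hr. CellTiter-Glo luminescence, read 30 min post-addition at room temperature, reported viability.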

[7] = qHTS assay to identify small molecule antagonists of the retinoid-related orphan receptor gamma (ROR-gamma) signaling pathway - cell viability counter screen (AID 1159520); further: nearly all actives have a fitted effect of over 50% in size
How it was run: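 Cytotoxicity was read from cellular ATP (CellTiter-Glo luminescence) after 16 hr at 37 C with 1 uM doxycycline induction. The inducer was added 2 hr after compound transfer to Tet-on ROR gamma CHO cells.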

[8] = target: Nuclear receptor ROR-gamma (Homo sapiens) (UniProt P51449); assay: qHTS assay to identify small molecule antagonists of the retinoid-related orphan receptor gamma (ROR-gamma) signaling pathway (AID 1159521; further: nearly all actives have a fitted effect of over 50% in size; further: potency means the concentration at half of the fitted maximal effect)
How it was run: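 Test compounds were applied to Tet-on RORγ CHO cells 2 h ahead of doxycycline hyclate (1 uM final). Luciferase reporter activity was quantified by luminescence after 16 h at 37 C and 5% CO2.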

[9] = qHTS assay to identify small molecule agonists of the AP-1 signaling pathway - cell viability counter screen (AID 1159525; calls by dose curve; further: nearly all actives have a fitted effect of over 55% in size)
How it was run: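 Intracellular ATP by Cell Titer Glo luminescence (30 min, RT) in the same ME-180 AP-1-bla wells after the 5 h compound exposure at 37 °C. Normalised to tetra n-octyl ammonium bromide and DMSO controls.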

[10] = qHTS assay to identify small molecule agonists of the AP-1 signaling pathway (AID 1159526; calls by dose curve)

Row | Compound | Potency [1] | Potency [2] | outcome [3] | outcome [4] | outcome [5] | Potency [6] | Potency [7] | Potency [8] | Potency [9] | Potency [10] | activity change, negative = cytotoxicity [6]
1 | CCCCC(CC)COC(C)=O (stereo not given) | inactive | inactive | inactive | inactive | inactive | inactive | inactive | inactive | inactive | inactive | –
2 | O=C(O)c1ccc([N+](=O)[O-])cc1 | inactive | inactive | inactive | inactive | inactive | inactive | inactive | inactive | inactive | inactive | –
3 | NCCc1ccc(O)c(O)c1 | inactive | inactive | inactive | inactive | inactive | inactive | inactive | inactive | inactive | inactive | –
4 | CCCCC(CC)COC(=O)/C=C\C(=O)OCC(CC)CCCC (stereo not given) | inactive | inactive | inactive | inactive | inactive | inactive | inactive | inactive | inactive | inactive | –
5 | O=c1c(-c2ccc(O)cc2)coc2cc(O)ccc12 | inactive | inactive | inactive | inactive | inactive | inactive | inactive | inactive | inactive | inactive | –
6 | O=C(c1cc(O)c(O)c(O)c1)c1ccc(O)c(O)c1O | inactive | inactive | inactive | inactive | inactive | inactive | inactive | 21.7 µM (active) and inactive | inactive | inactive | –
7 | C=C(C#N)C(=O)OCC | inactive | inactive | inactive | inactive | inactive | inactive | inactive | inactive | inactive | inactive | –
8 | Oc1ccc(OCc2ccccc2)cc1 | inactive | inactive | inactive | inactive | inactive | inactive | inactive | inactive | inactive | inactive | –
9 | Cc1ccc(C)c(C)c1 | inactive | inactive | inactive | inactive | inactive | inactive | inactive | inactive | inactive | inactive | –
10 | CC1(C)O[C@@H]2C[C@H]3[C@@H]4C[C@H](F)C5=CC(=O)CC[C@]5(C)[C@H]4[C@@H](O)C[C@]3(C)[C@]2(C(=O)CO)O1 | inactive | inactive | inactive | inactive | inactive | inactive | inactive | inactive | inactive | inactive | –
11 | CCCCC/C=C\C/C=C\CCCCCCCC(=O)OC | inactive and 49 µM (active) | inactive | inactive | inactive | inactive | inactive | inactive | inactive | inactive | inactive | –
12 | CC1=C(CC(=O)O)c2cc(F)ccc2/C1=C\c1ccc(S(C)=O)cc1 (stereo not given) | inactive | inactive | inactive | inactive | inactive | inactive | inactive | inactive | inactive | inactive | –
13 | OC[C@@H](O)[C@@H](O)[C@H](O)[C@@H](O)CO | inactive | inactive | inactive | inactive | inactive | inactive | inactive | inactive | inactive | inactive | –
14 | Cc1cc(=O)[nH]c(C(C)C)n1 | inactive | inactive | inactive | inactive | inactive | inactive | inactive | inactive | inactive | inactive | –
15 | CC(C)(C)C1CCC(O)CC1 (stereo not given) | inactive | inactive | inactive | inactive | inactive | inactive | inactive | inactive | inactive | inactive | –
16 | O=C(Cl)c1c(Cl)c(Cl)c(C(=O)Cl)c(Cl)c1Cl | inactive | inactive | inactive | inactive | inactive | inactive | inactive | inactive | inactive | inactive | –
17 | NCCNCCNCCNCCN | inactive | inactive | inactive | inactive | inactive | – | inactive | inactive | inactive | inactive | 18.7% [at 6.95 µM] (inactive)
18 | CCCCOCCOCCOC(=O)CCCCC(=O)OCCOCCOCCCC | inactive | inactive | inactive | inactive | inactive | inactive | inactive | inactive | inactive | inactive | –
19 | O=S(=O)(Oc1ccc(Cl)cc1Cl)c1ccccc1 | inactive | inactive | inactive | inactive | inactive | inactive | inactive | inactive | inactive | inactive | –
20 | Cc1cc(O)cc(C)c1Cl | inactive | inactive | inactive | inactive | inactive | inactive | inactive | inactive | inactive | inactive | –
21 | O=C(c1ccc(O)cc1)c1ccc(O)cc1O | inactive | inactive | inactive | inactive | inactive | inactive | inactive | inactive | inactive | inactive | –
22 | CC(=O)CCc1ccccc1 | inactive | inactive | inactive | inactive | inactive | inactive | inactive | inactive | inactive | inactive | –
23 | CCC(C)C=O (stereo not given) | inactive | inactive | inactive | inactive | inactive | inactive | inactive | inactive | inactive | inactive | –
24 | C=C(C)C(=O)OCCCCCCCCCCCC | inactive | inactive | inactive | inactive | inactive | inactive | inactive | inactive | inactive | inactive | –
